The results in this text go back to ChEMBL document CHEMBL3433997, “St. Jude Leishmania screening dataset” (2016).

The target of one test is Hexose transporter 1 (Plasmodium falciparum) (UniProt O97467). Kind of test: ST_JUDE_LEISH: Cytotoxicity at 2uM final concentration against transgenic Leishmania Mexicana promastigotes LmPfHT that are glucose transport deficient and complemented with the Plasmodium falciparum hexose transporter. Activity is measured by DNA content using SYBR green in vitro. Format: functional.
For the compound `COc1ccc(Nc2nc(N/N=C/c3cc(Br)ccc3O)nc(Nc3ccc([N+](=O)[O-])cc3)n2)cc1`, the inhibition is -2.54%.

Take `O=C(Nc1cccc(-c2csc(-c3nc4ccccc4[nH]3)c2)c1)c1ccncc1`: the inhibition stood at 8.89%.

Turning to `CCCc1cc(Cc2cnc(N)nc2N)cc2c1OC(C)(C)C2`, the inhibition stood at 3.03%.

As for `CN(C)CCCNCCS(=O)(=O)c1cccc(Nc2ccc(-c3cccc(N(C)C)c3)cn2)c1`, the inhibition came out at 1.88%.

Turning to `Cc1cc(=NN=Cc2ccccc2F)c2cccc(C)c2[nH]1`, the inhibition is 5.38%.

On to `COc1ccc(C(=O)Nc2ccc3nc(N4CCCCC4)cc(C)c3c2)cc1[N+](=O)[O-]`, for which the inhibition amounted to 3.3%.

Take `O=C(Nc1ccc(Cl)c(Cl)c1)Nc1ccc2nccc(N3CCN(Cc4ccccc4)CC3)c2c1`: the inhibition was 0.94%.

For the compound `Cc1cc(N[C@@H](Cc2ccccc2)C(=O)NCc2cccc(F)c2)nc(NCc2ccccc2C)n1`, the inhibition came to 4.67%.

For `Cc1cc(NC(=O)Nc2cccc(N(C)C)c2)c2ccccc2n1`, the inhibition worked out at 2.59%.

With `CC[C@@]1(O)C(=O)OCc2c1cc1n(c2=O)Cc2c-1nc1cc3c(cc1c2CN1CCN(C)CC1)OCCO3`, the inhibition turned out to be 15%.

Consider `Cc1cccc2nc(-c3cccc(-c4ccc(CN5CCCC5CN)cc4)c3)[nH]c12` (stereo not given), for which the inhibition is 0.15%.

For the compound `CC(CNC(=O)C(c1cc2ccccc2o1)N1CCN(C(c2ccccc2)c2ccccc2)CC1)c1ccccc1` (stereo not given), the inhibition is 3.31%.

On to `N#Cc1cncc(-c2nc3c(N4CCC(Cc5ccccc5)CC4)cccc3n2C2CCNC2)c1` (stereo not given), for which the inhibition was -0.39%.

With `CCCOc1ccc(NC(=O)c2cccs2)cc1Cl`, the inhibition came out at 8.57%.

As for `Cc1ccc(F)c(OCC2CCN(c3ncc(C(=O)NC4CC4)cc3Cl)CC2)c1`, the inhibition is 2.1%.

As to `COC(=O)c1cccc(C#CCCOCCCCCCNC[C@H](O)c2cc(Cl)c(N)c(Cl)c2)c1`, the inhibition was found to be 0.28%.

Turning to `Cc1cc(C(=O)Nc2ccc(-c3nc4ccccc4[nH]3)cc2)ccc1[N+](=O)[O-]`, the inhibition stood at 1.97%.

For the compound `Cc1ccc(CNC(=O)[C@H](CC(C)C)Nc2cc(C)nc(Nc3ccccc3)n2)cc1`, the inhibition came to 4.07%.

With `COc1cc(-c2nc(-c3ccccc3)c(-c3ccccc3)[nH]2)ccc1OCCN(C)C`, the inhibition turned out to be 1.4%.

Turning to `c1ccc(CN2CCCN(c3ccc4c(c3)CCN(Cc3ccc(-c5ncc[nH]5)cc3)CC4)CC2)cc1`, the inhibition turned out to be 3.96%.

In the case of `COc1ccc(-c2ccc(S(=O)(=O)Nc3cc4c(cc3OC(C)C)CCNCC4)cc2)cc1`, the inhibition was -1.7%.

Consider `Cc1cc(OCCCN2CCC(NS(=O)(=O)c3cc(Br)c(Cl)s3)CC2)c2ccccc2n1`, for which the inhibition is -0.46%.

On to `Cc1onc(-c2ccccc2)c1-c1nc(NCCC(c2ccccc2)c2ccccc2)no1`, for which the inhibition was 9.89%.

Consider `CN(C)CCn1c(N)c(-c2nc3ccccc3s2)c2nc(C#N)c(C#N)nc21`, for which the inhibition was found to be 1.76%.

As for `CC1(C)CNCc2cc(NC(=O)/C=C/c3ccc(Cl)cc3)ccc21`, the inhibition was -2.52%.

The target in the next test is Glucose transporter (Leishmania mexicana) (UniProt O61059). Kind of test: ST_JUDE_LEISH: Cytotoxicity at 2uM final concentration against transgenic Leishmania Mexicana promastigotes LmGT2 that are glucose transport deficient and complemented with the L. Mexicana glucose transporter 2. Activity is measured by DNA content using SYBR green in vitro. Format: functional.
For the compound `COc1ccc(NS(=O)(=O)c2ccc(C(=O)Nc3ccc(OC(F)(F)F)cc3)cc2)cc1N1CCN(CC2CC2)CC1`, the inhibition was 4.14%.

In the case of `COc1ccc(CCNC(=O)c2cc(C)ccc2O)cc1-c1ccc(C(C)(C)C)cc1`, the inhibition was 4.35%.

Turning to `Cc1ccc2c(c1)c(-c1ccccc1)c(-c1ccccc1)n2CC(O)CN1CCN(CC=Cc2ccccc2)CC1` (stereo not given), the inhibition is 0.7%.

Regarding `CCNC(=O)Nc1ccc(-c2cnc(N)c(-c3nc4ccc(OC)cc4[nH]3)c2)cc1`, the inhibition worked out at 3.1%.

Consider `CN1CCC(NCc2cccc(-c3cnc(NCc4ccccc4)nc3)c2)CC1`, for which the inhibition came out at 1%.

With `CN1CCN(c2cc(NC(=O)c3ccc(-c4ccc(C#N)cc4)cc3)ccc2Cl)CC1`, the inhibition worked out at 0.17%.

As to `CCn1ncc2c(N3CCCC3=O)cc(C(=O)N[C@@H](Cc3ccccc3)[C@H](O)CNC(C)(C)c3cccc(OC)c3)cc21`, the inhibition was 0.04%.

As for `Cc1cccc2nc(-c3ccc(-c4ccc(NC(=O)Nc5cccc(C#N)c5)cc4)s3)[nH]c12`, the inhibition worked out at 8.07%.

Regarding `O=C1NC(c2ccc(N3CCCCCC3)cc2)Nc2ccccc21` (stereo not given), the inhibition was 2.21%.

On to `NC1CCN(Cc2cccc(-c3ccc(-c4nc5ccccc5[nH]4)s3)c2)C1` (stereo not given), for which the inhibition is 4.58%.

With `CNC(=O)Cc1ccc(C(=O)Nc2cccc(-c3cccc(-c4nc5cccc(C)c5[nH]4)c3)c2)cc1`, the inhibition is -1.69%.

On to `CCc1c(C)nc(-n2nc(C)cc2NC(=O)CCc2ccccc2)[nH]c1=O`, for which the inhibition was found to be 2.86%.

For `Cc1ccc(-n2nc(-c3ccccc3)c3cc(C(=O)NCCN)sc32)cc1`, the inhibition is -6.61%.

For `COc1cc(Cc2cnc(N)nc2N)cc(OCCCCC#N)c1OC`, the inhibition was 5.77%.

On to `N#Cc1c(N)n(CCc2ccc(F)cc2)c2nc3ccccc3nc12`, for which the inhibition was -0.08%.

For `COc1ccc(Nc2nc(N/N=C/c3cc(Br)ccc3O)nc(Nc3ccc([N+](=O)[O-])cc3)n2)cc1`, the inhibition was 1.51%.

As for `O=C(Nc1cccc(-c2csc(-c3nc4ccccc4[nH]3)c2)c1)c1ccncc1`, the inhibition was determined as 6.69%.

As for `CCCc1cc(Cc2cnc(N)nc2N)cc2c1OC(C)(C)C2`, the inhibition amounted to 2.58%.

For the compound `CN(C)CCCNCCS(=O)(=O)c1cccc(Nc2ccc(-c3cccc(N(C)C)c3)cn2)c1`, the inhibition amounted to 1.78%.

For `Cc1cc(=NN=Cc2ccccc2F)c2cccc(C)c2[nH]1`, the inhibition amounted to 0.4%.

Turning to `COc1ccc(C(=O)Nc2ccc3nc(N4CCCCC4)cc(C)c3c2)cc1[N+](=O)[O-]`, the inhibition is 2%.

On to `O=C(Nc1ccc(Cl)c(Cl)c1)Nc1ccc2nccc(N3CCN(Cc4ccccc4)CC3)c2c1`, for which the inhibition came to 3.64%.

For `Cc1cc(N[C@@H](Cc2ccccc2)C(=O)NCc2cccc(F)c2)nc(NCc2ccccc2C)n1`, the inhibition was 3.17%.

`Cc1cc(NC(=O)Nc2cccc(N(C)C)c2)c2ccccc2n1`: the inhibition was found to be 1.12%.

Take `CC[C@@]1(O)C(=O)OCc2c1cc1n(c2=O)Cc2c-1nc1cc3c(cc1c2CN1CCN(C)CC1)OCCO3`: the inhibition was determined as 3.83%.

With `Cc1cccc2nc(-c3cccc(-c4ccc(CN5CCCC5CN)cc4)c3)[nH]c12` (stereo not given), the inhibition turned out to be 0.68%.

`CC(CNC(=O)C(c1cc2ccccc2o1)N1CCN(C(c2ccccc2)c2ccccc2)CC1)c1ccccc1` (stereo not given): the inhibition is 3.92%.

Consider `N#Cc1cncc(-c2nc3c(N4CCC(Cc5ccccc5)CC4)cccc3n2C2CCNC2)c1` (stereo not given), for which the inhibition was -0.61%.

As to `CCCOc1ccc(NC(=O)c2cccs2)cc1Cl`, the inhibition was determined as 9.7%.

Turning to `Cc1ccc(F)c(OCC2CCN(c3ncc(C(=O)NC4CC4)cc3Cl)CC2)c1`, the inhibition amounted to 1.1%.

In the case of `COC(=O)c1cccc(C#CCCOCCCCCCNC[C@H](O)c2cc(Cl)c(N)c(Cl)c2)c1`, the inhibition was 1.01%.

Consider `Cc1cc(C(=O)Nc2ccc(-c3nc4ccccc4[nH]3)cc2)ccc1[N+](=O)[O-]`, for which the inhibition is -1.54%.

On to `Cc1ccc(CNC(=O)[C@H](CC(C)C)Nc2cc(C)nc(Nc3ccccc3)n2)cc1`, for which the inhibition was -0.24%.

For `COc1cc(-c2nc(-c3ccccc3)c(-c3ccccc3)[nH]2)ccc1OCCN(C)C`, the inhibition amounted to 0.91%.

For the compound `c1ccc(CN2CCCN(c3ccc4c(c3)CCN(Cc3ccc(-c5ncc[nH]5)cc3)CC4)CC2)cc1`, the inhibition stood at 0.68%.

For `COc1ccc(-c2ccc(S(=O)(=O)Nc3cc4c(cc3OC(C)C)CCNCC4)cc2)cc1`, the inhibition is -2.37%.

`Cc1cc(OCCCN2CCC(NS(=O)(=O)c3cc(Br)c(Cl)s3)CC2)c2ccccc2n1`: the inhibition is -0.25%.

Turning to `Cc1onc(-c2ccccc2)c1-c1nc(NCCC(c2ccccc2)c2ccccc2)no1`, the inhibition turned out to be 6.9%.

For `CN(C)CCn1c(N)c(-c2nc3ccccc3s2)c2nc(C#N)c(C#N)nc21`, the inhibition was found to be 3.11%.

Consider `CC1(C)CNCc2cc(NC(=O)/C=C/c3ccc(Cl)cc3)ccc21`, for which the inhibition was 2.38%.
